Source: PubChem BioAssay (National Center for Advancing Translational Sciences (NCATS))
Rows were chosen to be rich in hits. Some 21% of all compounds tested hit in one or more screens of this group.
Cycloheximide cs: counter-screen hit for Shiga toxin inhibitors, cycloheximide; cell reporter, cycloheximide protein synthesis inhibition counterscreen; max response, %; 300,000 compounds, 12% hits; in the data active = max response mostly above about 13%, no sharp cut-off; inactive = mostly below about 14%; also: read at 38.3 µM for the half of the compounds with a filed dose; 0% is about no effect
Pf growth 96h: P. falciparum growth inhibition at 96 hour, primary screen for plastid delayed-death inhibitors; P. falciparum luciferase reporter growth, 96 h; Potency, µM (doses to about 28.7 µM), without a hit: top-dose activity change, negative = inhibition, hits mostly inhibitors; 320,000 compounds, 6.9% hits; also: potency is read from the fitted curve at half-maximal effect; % is scaled to controls: 0 for no effect and ±100 for the full control effect
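P. falciparum expressing integrated firefly luciferase grown in erythrocytes (2% hematocrit, 0.05% parasitemia final) with compounds for 96 hours at 37 C, 5% CO2. Growth inhibition read as loss of luminescence after adding luciferase detection reagent.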
NS1 function inh: influenza NS1 inhibition | Potency, µM (highest dose often 46.1 µM), inactives show top-dose activity, positive = more growth | 270,000 compounds, 0.4% hits; calls by dose curve; also: potency is read from the fitted curve at half-maximal effect; actives are rising curves; nearly all actives have a fitted effect of over 50% in size
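Compounds were scored for reversing the slow growth caused by influenza A NS1 in S. cerevisiae, measured by optical density at 600 nm. Assay medium contained 2% galactose at pH 6.0; NS1-free yeast of the same strain were the positive control.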
Pf growth 48h: inhibits P. falciparum growth in the first generation, 48 h; 310,000 compounds, 5.9% hits; Potency, µM (titrated, usually from 28.7 µM), without a hit: top-dose activity change, negative = inhibition, most hits filed as inhibitors; AID 504832; P. falciparum luciferase growth in erythrocytes, 48 h; also: potency is read from the fitted curve at half-maximal effect; % is scaled to controls: 0 for no effect and ±100 for the full control effect
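Cell-based growth assay: transgenic P. falciparum expressing firefly luciferase, cultured in red cells within RPMI 1640 containing 0.5% w/v Albumax, 24 mM bicarbonate and gentamycin. A drop in luciferase activity indicates inhibition.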
Shiga toxin inh: Shiga toxin inhibition. AID 2315. 290,000 compounds, 9.2% hits. Vero cells, Shiga toxin protein synthesis inhibition reporter. inhibition, % at 38.7 µM; in the data active = inhibition mostly above about 28%, no sharp cut-off; inactive = mostly below about 43%; also: 0% is about no effect
FBPA Giardia inh: Giardia lamblia aldolase inhibition. Potency, µM (highest dose often 59.6 µM), without a hit: at the highest dose activity, negative = inhibition, usual class: inhibitors. purified Giardia FBPA. AID 2451. 290,000 compounds, 0.71% hits; also: potency is read from the fitted curve at half-maximal effect; % is scaled to controls: 0 for no effect and ±100 for the full control effect; nearly all actives have a fitted effect of over 55% in size
Target sequence (A8B2U2 whole entry, looked up): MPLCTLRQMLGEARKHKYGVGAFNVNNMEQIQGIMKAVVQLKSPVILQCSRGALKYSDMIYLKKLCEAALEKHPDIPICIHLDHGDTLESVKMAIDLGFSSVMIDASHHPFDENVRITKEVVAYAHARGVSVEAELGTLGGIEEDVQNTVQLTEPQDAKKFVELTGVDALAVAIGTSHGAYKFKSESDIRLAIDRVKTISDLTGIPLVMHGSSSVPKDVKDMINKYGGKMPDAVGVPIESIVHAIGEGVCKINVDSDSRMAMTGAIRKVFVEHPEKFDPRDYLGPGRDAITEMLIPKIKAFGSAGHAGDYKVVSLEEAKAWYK
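Giardia FBPA (40 nM reagent) was preincubated 10 min at RT with compound (up to 57.5 uM final), then substrate plus GAPDH/TPI/NAD/arsenate coupling system with diaphorase/resazurin was added; resorufin fluorescence (525/598 nm) was read after 20 min.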
An asterisk follows results filed as active; ? = inconclusive; . = no result given; [ ] = dose if it differs, or a comment. Unless noted, calls follow the shape of the dose curve; as a rule, active = well fitted curve in the direction sought with a large enough effect; inconclusive = small, poorly fitted or top-dose-only effect, or another doubt; inactive = no such curve, though single readings can be large; an effect the other way counts as inactive or inconclusive.

SMILES	Cycloheximide cs	Pf growth 96h	NS1 function inh	Pf growth 48h	Shiga toxin inh	FBPA Giardia inh
CCOc1ccccc1OCC(=O)Nc1cc(S(=O)(=O)N2CCCCC2)ccc1OC	.	2%	.	?	.	.
CC(C)(C)OC(=O)N1CCC(Cc2cc(-c3ccc(Cl)cc3)no2)(C(=O)O)CC1	-1	30%	-93%	31%	-3	?
Cc1noc(C)c1C(=O)N1CCC[C@@]2(CCN(c3ccccc3)C2)C1	.	.	.	.	.	-24%
COc1cc(C(=O)Nc2nnc(CC(=O)NCc3ccccc3)s2)cc(OC)c1OC	2	5%	3%	27%	-3	-3%
Cc1cc(N/N=C/c2ccc(O)cc2O)c2ccccc2n1	5	-23%	-5%	?	22	?
O=C(CSc1n[nH]c(-c2ccncc2)n1)c1ccccc1	-1	-24%	-7%	-24%	21	6%
CC(=O)c1ccc(NC(=O)c2ccc(NC(=O)c3ccco3)cc2)cc1	-3	?	18%	-30%	-15	.
COc1ccc(C=NCC2OCCc3ccccc32)cc1OC (configuration not stated)	8	2%	18%	-7%	1	8%
Cc1cc(C)c(S(=O)(=O)Cc2ccccc2)c(=O)[nH]1	-2	?	0%	1%	-3	5%
COc1ccc(CCNC(=O)c2nnn(CC(=O)Nc3ccc(C)cc3C)c2N)cc1OC	12	?	-10%	21%	-3	3%
Cc1cccn2c(CNCCCn3ncc4ccccc43)c(C(=O)N3CCCCC3)nc12	-2	15µM*	-1%	?	-7	7%
Cc1nn2cc(-c3ccc(-c4ccccc4)cc3)nc2s1	26*	383%	-2%	195%	49	1%
O=C(Nc1ccc(-c2cn3c(n2)SCC3)cc1)c1ccc2c(c1)OCO2	29	?	.	?	53	-2%
N#Cc1ccsc1NC(=O)C1CCN(S(=O)(=O)c2cccs2)CC1	.	19%	.	-27%	.	.
COC(=O)c1sccc1NC(=O)Nc1ccc(Cl)c(Cl)c1	27*	?	-57%	94%	23	1%
CCn1nc(C)cc1C(=O)NC1CCCc2c1cnn2-c1ccc(C)c(C)c1 (configuration not stated)	4	15µM*	-56%	?	-26	.
O=C(CCN1C(=O)c2ccccc2C1=O)Nc1ccccc1C(F)(F)F	-3	-1%	0%	30%	3	6%
Cc1cccc(C2c3[nH]c4ccccc4c3CCN2C(=O)c2nn(C)c(=O)c3ccccc23)n1 (configuration not stated)	-2	8.3µM*	11%	?	-4	0%
COc1cccc(C(N)CC(=O)O)c1 (configuration not stated)	-2	8.3µM*	6%	15%	-4	0%
Cc1cc(NCCCn2ccnc2)n2nc(-c3ccc(F)cc3)cc2n1	20*	-4%[5.75 µM]	0%	4.1µM*	29*	2%
COc1ccc(-c2cc(C(F)(F)F)nc(NC3CCCC3)n2)cc1OC	-5	13%	12%	15µM*	-16	0%
O=C(COc1ccccc1)OCC(=O)c1ccc(S(=O)(=O)N2CCCCC2)cc1	.	-19%	.	-3%	.	.
COc1cccc(-c2cn3nc(C)c(C)nc3n2)c1	41*	167%[5.75 µM]	-4%	-21%	167*	0%
CCCNC(=O)c1cccc(Br)c1	-4	?	.	20%	-3	0%
O=C(NCc1cccc(Cl)c1)C1CCC(=O)N(CCCN2CCCC2=O)C1 (configuration not stated)	11	?	-3%	-9%	-2	0%
SMILES	Cycloheximide cs	Pf growth 96h	NS1 function inh	Pf growth 48h	Shiga toxin inh	FBPA Giardia inh
Cc1ccc(C(=O)O/N=C(\N)Cc2cccs2)c(Cl)c1	82*	?	-111%	-13%	85*	.
COCCNC(=O)c1ccccc1NC(=O)C1COc2ccccc2O1 (configuration not stated)	-3	?	-12%	-3%	13	0%
O=C(COc1ccc2c(c1)C(=O)CC1(CCCCC1)O2)NCc1ccccc1	-3	3.7µM*	-52%	8.3µM*	18	-8%
COC(=O)CN1C(c2cccc(Cl)c2)=Nc2ccc(Cl)cc2C1c1ccccc1 (configuration not stated)	-1	1.7µM*	-39%	2.3µM*	23	-7%
COc1ccccc1-c1cc(C(=O)NCc2cccs2)no1	12	3.7µM*	-15%	48%	28	-1%
COC(=O)c1ccc(OCC(=O)NC2CCCCCC2)cc1	25	?	-26%	2%	39*	.
Cc1cc(=O)[nH]c2n[nH]c(-c3ccccc3)c12	15*	.	1%	37%	37	-2%
CCOC(=O)c1ccc(NCCOC)c([N+](=O)[O-])c1	40*	6%	-3%	86%	88*	-1%
COc1ccccc1Nc1c2c(nc3ccccc13)CCC2	-6	?	5%	8.3µM*	-6	7%
